Laboratory results as given in PubChem BioAssay (NCATS).
Records with an inconclusive call do not appear. The source made the active and inactive calls. Calls come from the whole dose curve; as a rule, active = well fitted curve in the direction sought with a large enough effect; inconclusive = small, poorly fitted or top-dose-only effect, or another doubt; inactive = no such curve, though single readings can be large; an effect the other way counts as inactive or inconclusive.

Tests used:
[1] = Quantitative High-Throughput drug screen in 47 multiple myeloma cell lines against the NCATS MIPE library collection: FR4_PLB cell viability assay (AID 1918924; note: nearly all actives have a fitted effect of over 35% in size)
Outline: (§1)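 Inhibition of cell viability is measured here. Each line was plated at 500 cells per well, treated with MIPE 4.0 drugs, kept 48 hours at 37C, then assayed for ATP content by CellTiter-Glo luminescence.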

[2] = Quantitative High-Throughput drug screen in 47 multiple myeloma cell lines against the NCATS MIPE library collection: Delta47_JCRB cell viability assay (AID 1918925; note: nearly all actives have a fitted effect of over 45% in size)
Outline: (§2)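 Relative luminescence from CellTiter-Glo served as the viability signal, referenced to DMSO-treated (100%) and cell-free medium (0%) controls. Treatment lasted 48 hours at 37C with 500 cells per well.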

[3] = Quantitative High-Throughput drug screen in 47 multiple myeloma cell lines against the NCATS MIPE library collection: EJM_DSMZ cell viability assay (AID 1918926; note: nearly all actives have a fitted effect of over 30% in size)
Outline: as §2

[4] = Quantitative High-Throughput drug screen in 47 multiple myeloma cell lines against the NCATS MIPE library collection: AMO1_DSMZ cell viability assay (AID 1918927; note: nearly all actives have a fitted effect of over 30% in size)
Outline: as §2

[5] = Quantitative High-Throughput drug screen in 47 multiple myeloma cell lines against the NCATS MIPE library collection: ARP1_JJKsccF8 cell viability assay (AID 1918928; note: nearly all actives have a fitted effect of over 40% in size)
Outline: (§3)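 Myeloma cells at 500 per well in 1536-well format treated with MIPE 4.0 library by pin transfer for 48 h at 37C, 5% CO2. Viability from ATP luminescence (CellTiter-Glo), normalized to DMSO (100%) and media-only (0%) wells.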

[6] = Quantitative High-Throughput drug screen in 47 multiple myeloma cell lines against the NCATS MIPE library collection: ARD_JJKsccE7 cell viability assay (AID 1918929)
Outline: as §2

[7] = Quantitative High-Throughput drug screen in 47 multiple myeloma cell lines against the NCATS MIPE library collection: Karpas620_DSMZ cell viability assay (AID 1918959); note: nearly all actives have a fitted effect of over 30% in size
Outline: as §1

[8] = Quantitative High-Throughput drug screen in 47 multiple myeloma cell lines against the NCATS MIPE library collection: KMM1_JCRB cell viability assay (AID 1918960); note: nearly all actives have a fitted effect of over 30% in size
Outline: as §3

[9] = Quantitative High-Throughput drug screen in 47 multiple myeloma cell lines against the NCATS MIPE library collection: Karpas417_ECACC cell viability assay (AID 1918961); settings: Karpas417 myeloma viability, CellTiter-Glo ATP luminescence, 48 h; viability (% of DMSO): at 45.8 µM (top of the series)
Outline: (§4)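 qHTS of the MIPE 4.0 collection: 500 myeloma cells/well, 48 h drug exposure at 37C in 5% CO2, then CellTiter-Glo for 5 min at room temperature before luminescence reading.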

[10] = Quantitative High-Throughput drug screen in 47 multiple myeloma cell lines against the NCATS MIPE library collection: KHM11_PLB cell viability assay (AID 1918962); note: nearly all actives have a fitted effect of over 35% in size
Outline: as §1

[11] = Quantitative High-Throughput drug screen in 47 multiple myeloma cell lines against the NCATS MIPE library collection: JIM3_ECACC cell viability assay (AID 1918963; note: nearly all actives have a fitted effect of over 35% in size)
Outline: as §1

[12] = Quantitative High-Throughput drug screen in 47 multiple myeloma cell lines against the NCATS MIPE library collection: INA6_PLB cell viability assay (AID 1918965; note: nearly all actives have a fitted effect of over 55% in size)
Outline: as §4

[13] = Quantitative High-Throughput drug screen in 47 multiple myeloma cell lines against the NCATS MIPE library collection: JJN3_DSMZ cell viability assay (AID 1918966; note: nearly all actives have a fitted effect of over 50% in size)
Outline: as §2

[14] = Quantitative High-Throughput drug screen in 47 multiple myeloma cell lines against the NCATS MIPE library collection: H1112_PLB cell viability assay (AID 1918967; note: nearly all actives have a fitted effect of over 30% in size)
Outline: as §2

[15] = Quantitative High-Throughput drug screen in 47 multiple myeloma cell lines against the NCATS MIPE library collection: KMS27_JCRB cell viability assay (AID 1918970); note: nearly all actives have a fitted effect of over 30% in size
Outline: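 Viability inhibition screen, 48 h compound exposure, luminescent ATP read-out.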

[16] = Quantitative High-Throughput drug screen in 47 multiple myeloma cell lines against the NCATS MIPE library collection: KMS12BM_JCRB cell viability assay (AID 1918971); note: nearly all actives have a fitted effect of over 35% in size
Outline: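 Steps: seed 500 cells per well; pin-transfer MIPE 4.0 library; incubate 48 h at 37C, 5% CO2, humidified; add CellTiter-Glo, 5 min room temperature; read luminescence.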

[17] = Quantitative High-Throughput drug screen in 47 multiple myeloma cell lines against the NCATS MIPE library collection: KMS12PE_JCRB cell viability assay (AID 1918972); note: nearly all actives have a fitted effect of over 30% in size
Outline: as §4

[18] = Quantitative High-Throughput drug screen in 47 multiple myeloma cell lines against the NCATS MIPE library collection: KMS20_JCRB cell viability assay (AID 1918973); note: nearly all actives have a fitted effect of over 45% in size
Outline: as §2

[19] = Quantitative High-Throughput drug screen in 47 multiple myeloma cell lines against the NCATS MIPE library collection: Karpas25_ECACC cell viability assay (AID 1918968; note: nearly all actives have a fitted effect of over 35% in size)
Outline: as §2

[20] = Quantitative High-Throughput drug screen in 47 multiple myeloma cell lines against the NCATS MIPE library collection: JIM1_ECACC cell viability assay (AID 1918964)
Outline: as §2

Measured: Potency
Potency is the fitted concentration of half-maximal effect.

Cc1ccc(C(=O)Nc2ccc(CN3CCN(C)CC3)c(C(F)(F)F)c2)cc1C#Cc1cnc2cccnn12
active: [1] 1.48 µM | [2] 0.662 µM | [3] 2.64 µM | [4] 2.96 µM | [5] 1.66 µM | [6] 14.8 µM | [7] 5.26 µM | [8] 2.09 µM | [9] 0.469 µM | [10] 0.662 µM | [11] 1.87 µM | [12] 0.332 µM | [13] 2.64 µM | [14] 2.09 µM | [15] 2.64 µM | [16] 2.96 µM | [17] 0.833 µM | [18] 0.833 µM

CC1(C)OC2=C(C(=O)c3ccccc3C2=O)[C@H](NCc2ccccc2)[C@H]1O
active: [1] 2.64 µM | [2] 2.09 µM | [3] 2.35 µM | [4] 0.662 µM | [5] 5.26 µM | [6] 4.18 µM | [7] 1.48 µM | [8] 2.35 µM | [9] 1.87 µM | [10] 2.64 µM | [11] 2.09 µM | [12] 2.09 µM | [13] 3.72 µM | [14] 2.35 µM | [19] 0.59 µM | [15] 1.18 µM | [16] 8.33 µM | [17] 1.48 µM

CC(=O)c1c(C)c2cnc(Nc3ccc(N4CCNCC4)cn3)nc2n(C2CCCC2)c1=O
active: [1] 18.7 µM | [2] 23.5 µM | [3] 18.7 µM | [4] 16.6 µM | [5] 14.8 µM | [6] 14.8 µM | [7] 26.4 µM | [8] 20.9 µM | [9] 16.6 µM | [10] 23.5 µM | [11] 18.7 µM | [20] 5.9 µM | [12] 18.7 µM | [13] 23.5 µM | [14] 23.5 µM | [19] 11.8 µM | [15] 26.4 µM | [16] 0.833 µM | [17] 23.5 µM | [18] 7.43 µM

C1=CCOCc2cc(ccc2OCCN2CCCC2)Nc2nccc(n2)-c2cccc(c2)OCC1
active: [1] 3.32 µM | [2] 2.35 µM | [3] 2.64 µM | [4] 3.32 µM | [5] 1.66 µM | [6] 1.87 µM | [7] 2.09 µM | [8] 1.87 µM | [9] 1.66 µM | [10] 1.66 µM | [11] 2.64 µM | [20] 0.743 µM | [13] 4.18 µM | [14] 5.26 µM | [19] 1.66 µM | [15] 1.48 µM | [16] 7.43 µM | [17] 2.64 µM | [18] 2.35 µM

O=C(NC1CCNCC1)c1[nH]ncc1NC(=O)c1c(Cl)cccc1Cl
active: [1] 0.0833 µM | [2] 0.372 µM | [3] 0.105 µM | [4] 1.18 µM | [5] 0.372 µM | [6] 0.743 µM | [7] 0.935 µM | [8] 0.59 µM | [9] 0.187 µM | [10] 0.235 µM | [20] 0.264 µM | [12] 0.59 µM | [13] 0.187 µM | [14] 1.05 µM | [19] 0.372 µM | [15] 0.526 µM | [16] 0.235 µM | [17] 0.935 µM | [18] 0.469 µM

COc1cc2c(cc1-c1c(C)noc1C)ncc1[nH]c(=O)n([C@H](C)c3ccccn3)c12
active: [1] 0.833 µM | [2] 0.418 µM | [3] 10.5 µM | [4] 0.332 µM | [5] 0.332 µM | [6] 0.296 µM | [7] 5.9 µM | [8] 5.9 µM | [9] 0.148 µM | [10] 2.96 µM | [11] 18.7 µM | [20] 5.9 µM | [12] 0.264 µM | [13] 6.62 µM | [14] 20.9 µM | [19] 4.69 µM | [15] 3.72 µM | [16] 0.833 µM | [17] 0.833 µM | [18] 8.33 µM

CCCCOc1c(C(=O)c2c(F)cc(C)cc2F)cnc2n[nH]cc12
active: [1] 4.18 µM | [2] 2.64 µM | [3] 2.64 µM | [4] 1.66 µM | [5] 4.18 µM | [6] 2.96 µM | [7] 7.43 µM | [8] 2.35 µM | [9] 2.35 µM | [10] 3.72 µM | [11] 8.33 µM | [20] 2.96 µM | [13] 2.35 µM | [14] 4.69 µM | [19] 4.69 µM | [15] 3.72 µM | [16] 5.26 µM | [18] 4.18 µM

O=C(C=Cc1cccc(S(=O)(=O)Nc2ccccc2)c1)NO
active: [1] 1.52 µM | [2] 1.71 µM | [3] 6.05 µM | [4] 0.855 µM | [5] 0.96 µM | [6] 1.08 µM | [7] 2.41 µM | [8] 1.08 µM | [9] 1.08 µM | [10] 3.82 µM | [11] 5.4 µM | [20] 1.71 µM | [12] 0.762 µM | [13] 3.4 µM | [14] 5.4 µM | [19] 1.08 µM | [15] 2.7 µM | [16] 1.91 µM | [17] 1.36 µM | [18] 1.91 µM
